# KB-3-1 tox – KB-3-1 parental cell cytotoxicity. hit rate 1.4% among 400,000. AID 1347075. KB-3-1 viability, CellTiter-Glo ATP luminescence, 72 h. Potency, µM (series often up to 46.1 µM), usual class: cytotoxic; also: % is scaled to controls: 0 for no effect and ±100 for the full control effect; nearly all actives have a fitted effect of over 60% in size
#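 Screening of KB-3-1 cells (DMEM, 10% FBS, phenol-red free) ran from lowest to highest compound concentration; after 72 h at 37 °C viability was read luminescently and curves fitted.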
# MCF10A rereplic – DNA re-replication induction in MCF 10a cells; MCF 10A DNA re-replication, Hoechst nuclear intensity, 48 h; Potency, µM (highest dose often 46.1 µM), inactives show at the highest dose activity, positive = re-replication, hits mostly activators; hit rate 2.9% among 350,000; AID 624296; also: % of control where 0% means no effect; nearly all actives have a fitted effect of over 50% in size
# KB-V1 MDR tox – kills drug-selected multidrug resistant KB-V1 cells | hit rate 3.4% among 400,000 | KB-V1 MDR cells viability, CellTiter-Glo, 72 h | AID 1347076 | Potency, µM (highest dose often 46.1 µM), usual class: cytotoxic; also: % is scaled to controls: 0 for no effect and ±100 for the full control effect; nearly all actives have a fitted effect of over 60% in size
#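 Following 72 h at 37 degrees C with compound, KB-V1 cell viability was read by CellTiter-Glo luminescence, medium being phenol-red-free DMEM plus 10% FBS; concentration-response parameters came from normalized, curve-fitted qHTS data.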
# RORg inh – ROR gamma (mouse) transcription inhibition. P51450. Drosophila S2 Gal4-RORgamma UAS-luciferase reporter, 20 h. Potency, µM (series often up to 53.6 µM), for the others: at the highest dose activity change, negative = inhibition, hits mostly inhibitors. hit rate 5.4% among 310,000; also: % is scaled to controls: 0 for no effect and ±100 for the full control effect; nearly all actives have a fitted effect of over 60% in size
# Target sequence (P51450 whole entry, looked up, the tested form may be a part): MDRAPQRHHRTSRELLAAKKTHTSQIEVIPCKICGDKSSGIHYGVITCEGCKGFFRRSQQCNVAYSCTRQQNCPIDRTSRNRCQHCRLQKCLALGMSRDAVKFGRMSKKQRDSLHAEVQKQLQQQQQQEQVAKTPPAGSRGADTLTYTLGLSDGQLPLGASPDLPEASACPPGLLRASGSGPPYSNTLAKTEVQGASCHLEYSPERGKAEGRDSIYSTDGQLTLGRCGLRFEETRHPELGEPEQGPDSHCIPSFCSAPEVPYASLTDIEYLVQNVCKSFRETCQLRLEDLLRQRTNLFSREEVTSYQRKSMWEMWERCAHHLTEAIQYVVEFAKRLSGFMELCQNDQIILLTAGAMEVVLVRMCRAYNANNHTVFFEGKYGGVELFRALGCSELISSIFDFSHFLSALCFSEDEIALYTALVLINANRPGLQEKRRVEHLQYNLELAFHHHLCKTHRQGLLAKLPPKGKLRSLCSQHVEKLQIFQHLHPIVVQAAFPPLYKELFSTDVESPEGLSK
#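 In this cell-based reporter format, copper sulfate (700 uM final) drives Gal4–ROR gamma fusion expression from a metallothionein promoter in Drosophila Schneider cells; compounds preincubated 1 hr, reporter read after 20 hr at ambient temperature.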
# VP16 counter – counter-screen for ROR gamma inhibitors: Gal4-VP16 reporter; Drosophila S2 Gal4-VP16 UAS-luciferase, luminescence, 20 h; Potency, µM (top dose mostly 53.6 µM), without a hit: at the top dose activity, negative = inhibition, hits mostly inhibitors; hit rate 3.5% among 310,000; AID 2546;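 also: Gal4-VP16 expression switched on by copper sulfate through the metallothionein promoter; % is scaled to controls: 0 for no effect and ±100 for the full control effect; nearly all actives have a fitted effect of over 50% in size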
# SW480 rerep – induces DNA re-replication in SW480 colon adenocarcinoma cells; SW480 DNA re-replication, Hoechst DNA content imaging, 48 h; Potency, µM (highest dose often 46.1 µM), without a hit: at the highest dose re-replication activation, most hits filed as activators; hit rate 1.8% among 340,000; AID 624297; also: % of control where 0% means no effect; nearly all actives have a fitted effect of over 55% in size
#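 Compounds, transferred as 23 nL by pin tool, were incubated with cells for 48 hr; DNA content per nucleus was then quantified by Hoechst staining and fluorescence plate imaging.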
# * hit, by the source's call; i = inactive; ? = inconclusive; · = no result given; [ ] = remark or other dose. Shown are actives, neighbours in structure and some others; about 10% of the full set was active somewhere. Calls follow the shape of the dose curve; as a rule, active = well fitted curve in the direction sought with a large enough effect; inconclusive = small, poorly fitted or top-dose-only effect, or another doubt; inactive = no such curve, though single readings can be large; an effect the other way counts as inactive or inconclusive. Potency is read from the fitted curve at half-maximal effect.
SMILES,KB-3-1 tox,MCF10A rereplic,KB-V1 MDR tox,RORg inh,VP16 counter,SW480 rerep
COc1ccc(-c2cc(C3C4C=CCCC4(C)C(=O)N3Cc3ccccc3)ccc2F)cc1OC (stereo not drawn),·,·,·,17.9%,-1.4%,·
COc1ccc(OCc2cc(C(=O)NC3Cc4ccccc4C3)no2)c(Cl)c1,4.61µM*,?,?,-22.9%,-13.9%,?
CC1=C(C(=O)Nc2cccc(F)c2)C(c2ccsc2)C2=C(CC(C)(C)CC2=O)N1 (stereo not drawn),2.91µM*,5.8µM*,14.6µM*,-24.9%,-17.4%,·
COc1cc(NC(=O)CCNS(=O)(=O)c2ccc3c(c2)CCN3C(=O)C2CC2)cc(OC)c1,i,·,i,·,·,·
CN(C)CCCN1c2ccc3ccccc3c2Sc2cccc(Cl)c21,?,?,14.6µM*,·,·,?
COc1cc(C(=O)NC2CCN(C)CC2)ccc1Nc1ncc2c(n1)N(C1CCCC1)CCC(=O)N2C(C)C,?,?,i,·,·,-4.6%[9.22 µM]
CC(=O)/C(=N\Nc1cccc(Cl)c1)Sc1nnc(-c2ccccc2)n1-c1ccccc1,i,?,i,10µM*,11.2µM*,0.9%
O=S(=O)(c1ccc(Cl)cc1)N1CCN=C1SCc1cccc(Cl)c1,i,12.2%,20.6µM*,-2.7%,-5.5%,-12.6%
O=C(Cc1ccccc1Cl)NNC(=O)Nc1ccccc1,i,0.4%,i,20.6%,-12.0%,29.1µM*
Cc1nc(NC(=O)c2ccccc2)sc1-c1csc(NCc2ccco2)n1,i,-4.4%,?,20µM*,?,-2.2%
Cc1ccc2nc(C3CCCN(C(=S)Nc4cccc(C)c4C)C3)[nH]c2c1 (stereo not drawn),i,-1.4%,i,11.2µM*,?,-7.2%
CC1=CC(=C(c2ccc(N)cc2)c2ccc(N)cc2)C=CC1=N,2.31µM*,6.0%,?,?,?,-3.4%
COc1ccccc1NCC(O)Cn1c2ccccc2c2ccccc21 (stereo not drawn),i,?,i,14.2%,-19.0%,?
O=C(NCc1cccs1)C1C(=O)Nc2ccccc2C(=O)N1Cc1ccccc1 (stereo not drawn),i,·,i,·,·,·
COc1ccc(OCc2cc(C(=O)N[C@H]3CCCCNC3=O)no2)c(Cl)c1,i,5.6%,i,10.5%,-0.6%,1.7%
CCC(C)C(=O)Nc1nc(C)c(-c2csc(Nc3ccc(Cl)cc3)n2)s1 (stereo not drawn),6.51µM*,?,i,-44.1%,10µM*,9.2%
CC(C)[C@H](NC(=O)OC(C)(C)C)[C@@H](O)CC(=O)OC(C)(C)C,·,·,·,-13.7%[10 µM],-2.6%[10 µM],·
Cn1c(Cl)cnc1C1CC(=O)c2cc(Cl)ccc2O1 (stereo not drawn),?,?,?,?,-1.2%[0.365 µM],10.3µM*
CCOC(=O)Cn1c(=O)n(CC2CCCO2)c2nc(-c3ccccc3F)nc(C(N)=O)c21 (stereo not drawn),i,·,?,·,·,·
COc1ccc(OC)c(NS(=O)(=O)c2cc3c4c(c2)CCN4C(=O)CC3)c1,i,2.9%,i,·,·,-5.3%
Cn1nc(C(=O)NCc2ccccc2)c2ccccc2c1=O,i,19.8%,i,-11.1%,3.4%,-0.8%
O=C(NCc1ccccc1)c1cnc(N2CCCCC2)c2ccccc12,i,·,?,·,·,·
COc1ccc(NS(=O)(=O)c2ccc(O)c(NC(=O)c3ccc(S(=O)(=O)N4CCCCCC4)cc3)c2)cc1,i,?,i,4.5%,-6.9%,-2.5%
Oc1c(C(Nc2nccs2)c2ccc(C(F)(F)F)cc2)ccc2cccnc12 (stereo not drawn),?,?,?,0.562µM*,1µM*,1.3µM*
CC(C)N(C(=S)NCc1ccccc1)C(C)C,i,-1.7%,i,7.08µM*,11.2µM*,0.8%
Cc1cc(=O)n(Cc2cccc(F)c2)c2c1c(C)nn2-c1cccc(F)c1,i,·,i,·,·,·
CSc1ccc(/C=N/NC(=O)CNc2ccc3ccccc3c2)cc1,i,?,i,-6.2%,-0.6%,6.9%

# Source: PubChem BioAssay
